According to PubChem BioAssay (NCI):
About 83,000 compounds went through this panel and 20% of them were active in at least one assay; those are over-represented in the sample as a whole.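 A percent growth of 40 corresponds to 60% growth inhibition; 0 means no net growth; -100 means all cells died. Active threshold: below 10.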 Unmarked numbers belong to inactive results. The source made the active and inactive calls.

Key:
Assay in all cases: NCI-60 one-dose screen, 48 h (100 = growth as untreated, 0 = no growth, -100 = all killed)
Conditions in all cases: 10 µM unless noted
DU-145 prostate = tested on: DU-145 prostate
K-562 leukemia = tested on: K-562 leukemia
MALME-3M melanoma = tested on: MALME-3M melanoma
MDA-MB-231 breast = tested on: MDA-MB-231 breast
SF-268 CNS = tested on: SF-268 CNS
SF-295 CNS = tested on: SF-295 CNS
SF-539 CNS = tested on: SF-539 CNS
UACC-257 melanoma = tested on: UACC-257 melanoma
M14 melanoma = tested on: M14 melanoma
HCT-15 colon = tested on: HCT-15 colon
HT29 colon = tested on: HT29 colon
SNB-75 CNS = tested on: SNB-75 CNS
SNB-19 CNS = tested on: SNB-19 CNS
U251 CNS = tested on: U251 CNS
PC-3 prostate = tested on: PC-3 prostate
SK-MEL-5 melanoma = tested on: SK-MEL-5 melanoma
UACC-62 melanoma = tested on: UACC-62 melanoma
LOX IMVI melanoma = tested on: LOX IMVI melanoma
SK-MEL-28 melanoma = tested on: SK-MEL-28 melanoma
RXF 393 renal = tested on: RXF 393 renal

| Structure (SMILES) | growth (DU-145 prostate) | growth (K-562 leukemia) | growth (MALME-3M melanoma) | growth (MDA-MB-231 breast) | growth (SF-268 CNS) [%] | growth (SF-295 CNS) | growth (SF-539 CNS) | growth (UACC-257 melanoma) | growth (M14 melanoma) | growth (HCT-15 colon) | growth (HT29 colon) | growth (SNB-75 CNS) | growth (SNB-19 CNS) [%] | growth (U251 CNS) | growth (PC-3 prostate) | growth (SK-MEL-5 melanoma) | growth (UACC-62 melanoma) | growth (LOX IMVI melanoma) | growth (SK-MEL-28 melanoma) | growth (RXF 393 renal) |
| --- | --- | --- | --- | --- | --- | --- | --- | --- | --- | --- | --- | --- | --- | --- | --- | --- | --- | --- | --- | --- |
| Cc1ccccc1CNc1ncnc2[nH]ncc12 | 103% | 46.8% | 114% | 106% | 95.4 | 84.3% | 97.6% | 107% | 103% | 108% | 103% | 94.8% | 95.5 | 99.8% | 311% | 106% | 97.8% | 95% | 136% | – |
| O=C1OC(c2ccc(-c3ccccc3)cc2)=C/C1=C/c1c(Cl)cccc1Cl | 96.3% | 89.5% | 64% | 95.9% | 96.7 | – | 102% | -33.6% (active) | 105% | 83.7% | 101% | 85.1% | 105 | 102% | 91.8% | 101% | 85.5% | 103% | 101% | – |
| CC1(C)C(N(O)C(=O)Nc2ccc(Cl)cc2)N(c2ccc(Cl)cc2)C(=O)N1CC(=O)N/N=C/C=C/c1ccc([N+](=O)[O-])o1 (stereo unspecified) | 12.5% | 13.1% | -42.6% (active) | -48.7% (active) | – | 54.9% | -73.3% (active) | -33.7% (active) | -65.6% (active) | 37.5% | -43% (active) | 9.93% (active) | 48.5 | -14.4% (active) | 8.77% (active) | -96.5% (active) | -40.5% (active) | 0.58% (active) | -55.5% (active) | -77.9% (active) |
| CCCCn1c(-c2ccc(F)cc2)nc2cc(OC)c(OC)cc2c1=O | 111% | 85.5% | 71.8% | 87.1% | 101 | – | 101% | -32.2% (active) | 127% | 105% | 107% | 98.8% | 97.6 | 105% | 102% | 89.8% | 81.8% | 98.3% | 97.5% | – |
| CN=C1C=C/C(=N/N=c2/ccn(O)cc2C)C=C1C | 104% | 115% | – | 86.4% | 102 | – | 90.2% | 98.5% | 101% | 97.2% | 99.5% | 84.4% | 101 | 102% | 95.2% | 97.8% | 89% | 95.4% | 120% | 96.8% |
| CN(C)c1ccc(C(c2ccccc2)c2ccc(N(C)C)cc2)cc1 | 101% | 73.4% | – | 98.5% | 89.9 | – | 112% | 98.1% | 93% | 99.7% | 90.4% | 108% | 96.9 | 77.7% | 90.7% | 106% | 98.3% | 90% | 107% | 107% |
| COc1cc2c(cc1OC)C(=O)OC2 | 109% | 118% | 124% | 102% | 100 | 102% | 97% | 13.3% | 119% | 119% | 109% | 78.7% | 113 | 106% | 125% | 99.4% | 97.6% | 109% | 147% | – |
| CCCCCCCCCCC(C(O)c1ccccc1)N1CCCCC1 (stereo unspecified) | 64.5% | 3.31% (active) | – | 9.66% (active) | 68.4 | – | 27.3% | -1.19% (active) | -63.8% (active) | 16.8% | -10.5% (active) | 63.1% | 43.7 | 28% | 25.7% | -94.3% (active) | -9.77% (active) | -30.5% (active) | -15.9% (active) | -22.3% (active) |
| COc1ccc2c(c1)N(CCO)C1=C(C(=O)OC1)C2c1cccc(Br)c1 (stereo unspecified) | -27.2% (active) | 13.6% | – | -10.6% (active) | 25 | -19.4% (active) | -6.97% (active) | 60% | 8.81% (active) | 7.92% (active) | -9.38% (active) | 29.2% | 35.4 | 14% | 26.2% | 2.15% (active) | 25% | 22.2% | 58.6% | 44.4% |
| O=C1OCC2=C1C(c1cccc(Br)c1)c1cc3c(cc1N2CCO)OCCO3 (stereo unspecified) | -30.9% (active) | 17.5% | – | -21.5% (active) | 19 | -4.99% (active) | 0.257% (active) | 49% | 14.6% | 13.9% | – | 28.5% | 31.6 | 6.01% (active) | 25.4% | 1.61% (active) | 27.3% | 23.5% | 51.7% | 38.2% |
| COc1cc(-c2n/c(=C\c3c(O)[nH]c4cc(Cl)ccc34)cc3c2=Nc2ccccc2-3)cc(OC)c1OC | 30.6% | 49.1% | – | 53.1% | 22.5 | – | 62.7% | 40.9% | 37.7% | 93.7% | 24.3% | 36.1% | 63.9 | 23.8% | 52.2% | 27.2% | 56.8% | 34.3% | 43% | 28.7% |
| CC1=NN(c2cccc(S(N)(=O)=O)c2)C(=O)C1 | 100% | 99.4% | 89.9% | 97.1% | 91.6 | 87.8% | 91.5% | 124% | 95.3% | 111% | 104% | 82.7% | 90.4 | 101% | 80.1% | 92.8% | 89.7% | 96.3% | 111% | – |
| CCc1ccc2c(c1)N(CCO)C1=C(C(=O)OC1)C2c1cccc(Cl)c1 (stereo unspecified) | 11.3% | 13.3% | – | 30.8% | 44.9 | -15.6% (active) | -12.6% (active) | 62.2% | 4.38% (active) | 15.9% | 4.49% (active) | 18.9% | 36.4 | 18.1% | 28.8% | 32.1% | 21.8% | 44.3% | 50.3% | 10.1% |
| COC(=O)C1(C)COP(=O)(NC23CC4CC(CC(C4)C2)C3)OC1 (stereo unspecified) | 95.4% | 106% | – | 119% | 104 | 104% | 110% | 101% | 104% | 101% | 100% | 94.9% | 104 | 99.5% | 94.6% | 99.9% | 109% | 98.2% | 98.7% | 107% |
| Cc1nc([C@H]2CC[C@H]3[C@@H]4CCC5=CC(=O)CC[C@]5(C)[C@H]4CC[C@]23C)cs1 | 99.7% | 18% | 99.5% | 97.4% | 91.7 | 46.1% | 93.4% | 39.2% | 74.1% | 75.2% | 62.2% | 104% | 91.3 | 66% | 19.6% | 24.7% | 59.4% | 56.5% | 93.4% | – |
| Cc1cccc(C(=O)O)n1 | 116% | 102% | 111% | 120% | 107 | 98% | 99.7% | 105% | 108% | 99.4% | 112% | 103% | 97.6 | 105% | 117% | 98.3% | 101% | 101% | 123% | – |
| O=C1OCC2=C1C(c1ccc(Cl)c(Cl)c1)c1cc3c(cc1N2CCO)CCC3 (stereo unspecified) | 7.85% (active) | 19.7% | – | 8.3% (active) | 44.3 | -9.42% (active) | -10.2% (active) | 60.2% | 12.1% | 13.4% | 3.94% (active) | 18% | 32.5 | 16% | 25.5% | 30% | 13.7% | 32.8% | 47.3% | 21% |
